Source: PubChem BioAssay (EPA / NIEHS)
“And” between values parts separate entries of the source, which are not always exact repeats. Equal values may be shown once. Where a structure was tested more than once in an assay, its records may differ in their call. The source made the active and inactive calls. Rule for the calls: active = hit-call score of the fitted dose curve at least 0.9, where 1 is the maximum; inactive = score below 0.9.

How the values were obtained:
[1] = ATG_GLI_CIS: Attagene CIS-FACTORIAL HepG2 Assay for human Zinc Finger Protein GLI1 (AID 2282945); settings: HepG2, Attagene cis-factorial reporter mRNA, GLI element; actives raise or lower the signal
How it was run: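 Bidirectional curve fits relative to DMSO, using reporter mRNA levels from RT-PCR plus capillary electrophoresis. Cells were HepG2 transiently carrying cis-regulated reporter constructs, harvested 24 h after dosing.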

[2] = molecular target: Bile acid receptor (Homo sapiens) (UniProt Q96RI1); test: ATG_IR1_CIS: Attagene CIS-FACTORIAL HepG2 Assay for human Nuclear Receptor Subfamily 1 Group H Member 4 (NR1H4), IR1 submotif (AID 2282946); settings: IR1 reporter transcription, actives raise or lower the signal
How it was run: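 Cells (human HepG2) carry transiently transfected cis-promoter reporter transcription units. Compounds are incubated 24 h, total RNA is reverse-transcribed and amplified, and labelled fragments are resolved by capillary electrophoresis. Curves use DMSO as baseline.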

[3] = ATG_GRE_CIS: Attagene CIS-FACTORIAL HepG2 Assay for human Glucocorticoid Response Elements (GRE) (AID 2282947); settings: HepG2 GRE cis-reporter, Attagene multiplex mRNA; actives raise or lower the signal
How it was run: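 Assay uses human hepatoma HepG2 cells transfected with cis-promoter reporter units, exposed 24 h. mRNA from reporters detected by RT-PCR plus capillary electrophoresis; DMSO serves as negative control and baseline.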

[4] = ATG_ISRE_CIS: Attagene CIS-FACTORIAL HepG2 Assay for human Interferon Regulatory Factor 1 (IRF1) binding to an Interferon-Stimulated Response Element (ISRE) (AID 2282948); settings: HepG2 ISRE cis-reporter (Attagene), mRNA transcription readout; actives raise or lower the signal
How it was run: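 Transiently transfected HepG2 cells carrying cis-element reporter units, dosed 24 hours. Reporter mRNA quantified by RT-PCR, fluorescent primer extension, HpaI digestion and capillary electrophoresis. Bidirectional fitting relative to DMSO.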

[5] = ATG_M_32_CIS: Attagene CIS-FACTORIAL HepG2 Assay for M32 Transcription Factor (Internal Marker) (AID 2282949); settings: HepG2 Attagene cis-factorial M32 reporter, mRNA; actives raise or lower the signal;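 note: background control marker of the multiplexed CIS panel rather than a real target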
How it was run: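 Following 24 h chemical exposure of HepG2 cells transiently expressing cis-promoter reporter constructs, reporter transcript levels were determined by RT-PCR with fluorescent labelling and capillary electrophoresis, then fitted bidirectionally against DMSO.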

[6] = ATG_M_06_CIS: Attagene CIS-FACTORIAL HepG2 Assay for M06 Transcription Factor (Internal Marker) (AID 2282950); settings: HepG2 Attagene CIS-FACTORIAL M06 internal marker reporter; actives raise or lower the signal
How it was run: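 HepG2 cells transiently transfected with cis-regulated multiple reporter transcription units were exposed to chemical for 24 h; reporter mRNA was quantified by RT-PCR, 6-FAM primer labelling, HpaI digestion and capillary electrophoresis, fitted bidirectionally against DMSO.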

[7] = molecular target: Hypoxia-inducible factor 1-alpha (Homo sapiens) (UniProt Q16665); test: ATG_HIF1a_CIS: Attagene CIS-FACTORIAL HepG2 Assay for human Hypoxia Inducible Factor 1 (HIF1A) (AID 2282951); settings: HepG2 Attagene cis-factorial HIF1a reporter transcription; actives raise or lower the signal
How it was run: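 Endogenous-TF cis reporter readout, human HepG2 cells, 24 h incubation; mRNA detected via RT-PCR and capillary electrophoresis fluorescence; DMSO-normalised bidirectional fitting.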

[8] = molecular target: Hepatocyte nuclear factor 6 (Homo sapiens) (UniProt Q9UBC0); test: ATG_HNF6_CIS: Attagene CIS-FACTORIAL HepG2 Assay for human Hepatocyte Nuclear Factor 6 (HNF6) (AID 2282952); settings: HepG2 Attagene cis-factorial HNF6 reporter transcription; actives raise or lower the signal
How it was run: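 Reporter mRNA induction or loss in HepG2 after 24 h exposure; transient cis-MRTU transfection; fragments quantified by capillary electrophoresis; bidirectional analysis, DMSO as negative control.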

[9] = molecular target: Heat shock factor protein 1 (Homo sapiens) (UniProt Q00613); test: ATG_HSE_CIS: Attagene CIS-FACTORIAL HepG2 Assay for human Heat Shock Transcription Factor 1 (HSE) (AID 2282953); settings: HepG2 HSE cis-reporter, Attagene RNA transcription; actives raise or lower the signal
How it was run: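 HepG2 cells transiently transfected with multiple reporter transcription units under cis-regulatory promoter control, measuring endogenous transcription factor activity. After 24 h chemical exposure, reporter mRNA quantified by RT-PCR, fluorescent labelling, HpaI digestion and capillary electrophoresis; bidirectional fit versus DMSO.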

[10] = ATG_MRE_CIS: Attagene CIS-FACTORIAL HepG2 Assay for human Metal Responsive Element (MRE) (AID 2282954); settings: HepG2 MRE cis-reporter transcription, Attagene multiplex; actives raise or lower the signal
How it was run: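 After a 24 h chemical exposure, transiently transfected HepG2 cells yield RNA whose reporter sequences are amplified, FAM-labelled and sized by capillary electrophoresis. Curves are fitted bidirectionally relative to DMSO.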

[11] = ATG_PBREM_CIS: Attagene CIS-FACTORIAL HepG2 Assay for human Phenobarbital-responsive Enhancer Module (PBREM) (AID 2282955); settings: HepG2 PBREM cis-reporter, Attagene multiplexed transcription; actives raise or lower the signal
How it was run: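 Readout: reporter mRNA, fluorescent RT-PCR fragments separated by capillary electrophoresis. System: HepG2 transiently transfected with cis-regulated reporter units. Exposure: 24 h. Analysis: bidirectional, DMSO baseline.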

[12] = molecular target: Paired box protein Pax-6 (Homo sapiens) (UniProt P26367); test: ATG_Pax6_CIS: Attagene CIS-FACTORIAL HepG2 Assay for human Paired Box 6 (PAX6) (AID 2282956); settings: HepG2 CIS-FACTORIAL PAX6 reporter transcription, RNA readout; actives raise or lower the signal
How it was run: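 HepG2 cells transiently transfected with cis-promoter-driven multiplexed reporter units sensing endogenous transcription factor activity; 24 h chemical exposure. Reporter mRNA quantified by RT-PCR, 6-FAM labelling, HpaI digestion and capillary electrophoresis; bidirectional fit versus DMSO baseline.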

[13] = ATG_PXRE_CIS: Attagene CIS-FACTORIAL HepG2 Assay for human Pregnane X Receptor Element (PXRE) (AID 2282957); settings: HepG2 Attagene CIS-FACTORIAL PXRE reporter, mRNA; actives raise or lower the signal
How it was run: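 Transiently transfected HepG2 cells were dosed and incubated for 24 h. RNA was then isolated, DNase-treated, reverse-transcribed and reporter sequences amplified. Labeled, HpaI-digested fragments were quantified by capillary electrophoresis against DMSO.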

[14] = ATG_PPRE_CIS: Attagene CIS-FACTORIAL HepG2 Assay for human Peroxisome Proliferator-activated Response Element (PPRE) (AID 2282958); settings: HepG2 PPRE cis-element reporter, Attagene transcription factor profiling; actives raise or lower the signal
How it was run: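 After human HepG2 hepatoma cells were transiently transfected with cis-promoter reporter constructs, they were exposed to test chemicals for 24 hours. Reporter RNA was then reverse-transcribed, PCR-amplified, FAM-labeled, HpaI-digested and quantified by capillary electrophoresis.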

[15] = ATG_RORE_CIS: Attagene CIS-FACTORIAL HepG2 Assay for human RAR-related Orphan Receptor Element (RORE) (AID 2282959); settings: HepG2 Attagene cis-factorial RORE reporter, mRNA; actives raise or lower the signal
How it was run: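 Measured here: transcript induction of a cis-regulated reporter in HepG2 cells transiently transfected via FuGene 6. After 24 h, RNA was processed by RT-PCR and fluorescent capillary electrophoresis; DMSO defined baseline activity.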

[16] = ATG_Sox_CIS: Attagene CIS-FACTORIAL HepG2 Assay for human SRY-box transcription factor (SOX) (AID 2282960); settings: HepG2 Attagene cis-factorial SOX reporter, mRNA; actives raise or lower the signal
How it was run: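 Using transiently transfected HepG2 cells, reporter transcription driven by cis elements was assessed 24 h after dosing. Signal was fluorescence of capillary-separated RT-PCR products, with DMSO defining baseline activity.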

[17] = molecular target: Transcription factor Sp1 (Homo sapiens) (UniProt P08047); test: ATG_Sp1_CIS: Attagene CIS-FACTORIAL HepG2 Assay for human Specificity Protein 1 (Sp1) (AID 2282961); settings: HepG2 Sp1 cis-reporter transcription, actives raise or lower the signal
How it was run: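 After transient transfection of HepG2 cells with cis-promoter reporter units and 24 h chemical treatment, reporter transcripts were quantified by RT-PCR and capillary electrophoresis fluorescence. Gain- and loss-of-signal fitted against DMSO.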

[18] = ATG_SREBP_CIS: Attagene CIS-FACTORIAL HepG2 Assay for human Sterol Regulatory Element Binding (SREBP) (AID 2282962); settings: HepG2 Attagene cis-factorial SREBP reporter, mRNA; actives raise or lower the signal
How it was run: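 HepG2 cells transiently transfected with multiplexed cis-promoter reporter units sensing endogenous transcription factors; reporter mRNA measured 24 h after dosing by RT-PCR, 6-FAM labeling, HpaI digestion and capillary electrophoresis. Bidirectional fit versus DMSO.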

[19] = molecular target: Signal transducer and activator of transcription 3 (Homo sapiens) (UniProt P40763); test: ATG_STAT3_CIS: Attagene CIS-FACTORIAL HepG2 Assay for human Signal Transducer and Activator of Transcription 3 (STAT3) (AID 2282963); settings: HepG2, Attagene cis-factorial STAT3 reporter transcription; actives raise or lower the signal
How it was run: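 After a 24 h compound incubation, total RNA from MRTU-transfected HepG2 cells was converted to cDNA and reporter sequences PCR-amplified, labelled and profiled by capillary electrophoresis. Gain and loss of signal were referenced to DMSO.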

[20] = ATG_TA_CIS: Attagene CIS-FACTORIAL HepG2 Assay for human TA Basal Promoter (AID 2282964); settings: HepG2 Attagene CIS-factorial TA basal promoter reporter; actives raise or lower the signal
How it was run: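 HepG2 cells transiently transfected with multiplexed cis-promoter reporter units, dosed 24 h. Reporter mRNA measured by RT-PCR, 6-FAM labelling, HpaI digestion and capillary electrophoresis; bidirectional fit versus DMSO baseline, serving as background control.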

Measured: AC50

Paired box protein Pax-6 (Homo sapiens), sequence (P26367 whole entry, looked up): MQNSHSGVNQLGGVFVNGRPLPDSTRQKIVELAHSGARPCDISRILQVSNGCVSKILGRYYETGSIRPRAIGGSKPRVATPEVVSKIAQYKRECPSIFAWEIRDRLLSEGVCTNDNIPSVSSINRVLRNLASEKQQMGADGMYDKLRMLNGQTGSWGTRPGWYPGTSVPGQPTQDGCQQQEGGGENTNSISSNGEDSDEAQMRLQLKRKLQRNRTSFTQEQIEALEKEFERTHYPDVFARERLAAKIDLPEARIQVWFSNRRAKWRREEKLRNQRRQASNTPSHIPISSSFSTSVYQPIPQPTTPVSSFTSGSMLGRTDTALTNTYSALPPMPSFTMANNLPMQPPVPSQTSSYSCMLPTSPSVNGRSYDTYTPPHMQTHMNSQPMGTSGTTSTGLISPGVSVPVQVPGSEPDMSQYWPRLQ
Transcription factor Sp1 (Homo sapiens), sequence (P08047 whole entry, looked up): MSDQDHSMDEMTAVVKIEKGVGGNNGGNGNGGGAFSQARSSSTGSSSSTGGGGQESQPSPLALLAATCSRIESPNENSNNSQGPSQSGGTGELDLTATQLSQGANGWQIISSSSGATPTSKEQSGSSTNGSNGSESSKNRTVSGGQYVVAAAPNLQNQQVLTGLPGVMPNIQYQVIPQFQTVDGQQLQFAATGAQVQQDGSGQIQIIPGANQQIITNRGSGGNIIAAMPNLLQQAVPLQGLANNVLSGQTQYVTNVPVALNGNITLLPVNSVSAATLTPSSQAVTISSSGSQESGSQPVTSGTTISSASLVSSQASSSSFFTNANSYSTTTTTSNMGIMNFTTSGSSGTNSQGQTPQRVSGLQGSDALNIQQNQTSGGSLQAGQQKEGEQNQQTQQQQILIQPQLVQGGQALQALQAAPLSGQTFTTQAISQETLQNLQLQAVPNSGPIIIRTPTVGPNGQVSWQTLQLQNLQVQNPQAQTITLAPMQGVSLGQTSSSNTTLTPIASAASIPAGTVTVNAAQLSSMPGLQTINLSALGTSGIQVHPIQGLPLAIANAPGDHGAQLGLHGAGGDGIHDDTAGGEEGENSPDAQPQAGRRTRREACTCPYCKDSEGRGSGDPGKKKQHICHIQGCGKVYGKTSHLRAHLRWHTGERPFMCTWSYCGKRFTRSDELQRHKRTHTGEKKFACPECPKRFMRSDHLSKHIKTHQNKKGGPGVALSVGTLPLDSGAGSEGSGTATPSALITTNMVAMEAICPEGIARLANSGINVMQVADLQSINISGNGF
Hepatocyte nuclear factor 6 (Homo sapiens), sequence (Q9UBC0 whole entry, looked up, the tested form may be a part): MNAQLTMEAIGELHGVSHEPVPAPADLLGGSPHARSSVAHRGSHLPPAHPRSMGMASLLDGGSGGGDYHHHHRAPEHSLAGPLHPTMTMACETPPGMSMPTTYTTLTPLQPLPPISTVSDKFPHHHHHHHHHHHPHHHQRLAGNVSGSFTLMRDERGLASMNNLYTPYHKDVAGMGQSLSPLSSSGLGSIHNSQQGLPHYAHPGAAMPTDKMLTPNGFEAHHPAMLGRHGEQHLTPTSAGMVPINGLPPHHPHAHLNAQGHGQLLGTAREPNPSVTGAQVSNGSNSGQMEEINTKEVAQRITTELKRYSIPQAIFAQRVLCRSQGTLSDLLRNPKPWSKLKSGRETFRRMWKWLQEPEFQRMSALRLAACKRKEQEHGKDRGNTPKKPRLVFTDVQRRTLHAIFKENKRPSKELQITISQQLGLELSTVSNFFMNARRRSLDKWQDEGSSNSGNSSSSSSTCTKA
Signal transducer and activator of transcription 3 (Homo sapiens), sequence (P40763 whole entry, looked up): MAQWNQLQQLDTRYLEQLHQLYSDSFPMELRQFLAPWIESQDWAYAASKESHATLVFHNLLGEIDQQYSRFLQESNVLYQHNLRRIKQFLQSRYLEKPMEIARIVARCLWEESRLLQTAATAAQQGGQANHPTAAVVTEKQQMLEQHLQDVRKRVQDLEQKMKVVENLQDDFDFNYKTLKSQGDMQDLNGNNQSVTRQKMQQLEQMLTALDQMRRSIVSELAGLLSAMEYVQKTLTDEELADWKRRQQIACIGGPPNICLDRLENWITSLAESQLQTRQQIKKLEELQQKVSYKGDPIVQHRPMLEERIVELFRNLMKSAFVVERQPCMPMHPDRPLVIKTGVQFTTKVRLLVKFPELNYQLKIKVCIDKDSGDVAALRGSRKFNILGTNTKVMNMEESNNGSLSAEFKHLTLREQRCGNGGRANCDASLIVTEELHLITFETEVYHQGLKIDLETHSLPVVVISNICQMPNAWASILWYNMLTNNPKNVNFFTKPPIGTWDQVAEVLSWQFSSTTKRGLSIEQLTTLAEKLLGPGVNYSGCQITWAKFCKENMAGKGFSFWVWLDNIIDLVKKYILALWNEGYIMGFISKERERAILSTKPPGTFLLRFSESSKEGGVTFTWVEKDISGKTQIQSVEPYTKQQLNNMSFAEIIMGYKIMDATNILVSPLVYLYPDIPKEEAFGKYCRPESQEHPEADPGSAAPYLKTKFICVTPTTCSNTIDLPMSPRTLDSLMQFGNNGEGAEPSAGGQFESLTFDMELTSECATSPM
Heat shock factor protein 1 (Homo sapiens), sequence (Q00613 whole entry, looked up): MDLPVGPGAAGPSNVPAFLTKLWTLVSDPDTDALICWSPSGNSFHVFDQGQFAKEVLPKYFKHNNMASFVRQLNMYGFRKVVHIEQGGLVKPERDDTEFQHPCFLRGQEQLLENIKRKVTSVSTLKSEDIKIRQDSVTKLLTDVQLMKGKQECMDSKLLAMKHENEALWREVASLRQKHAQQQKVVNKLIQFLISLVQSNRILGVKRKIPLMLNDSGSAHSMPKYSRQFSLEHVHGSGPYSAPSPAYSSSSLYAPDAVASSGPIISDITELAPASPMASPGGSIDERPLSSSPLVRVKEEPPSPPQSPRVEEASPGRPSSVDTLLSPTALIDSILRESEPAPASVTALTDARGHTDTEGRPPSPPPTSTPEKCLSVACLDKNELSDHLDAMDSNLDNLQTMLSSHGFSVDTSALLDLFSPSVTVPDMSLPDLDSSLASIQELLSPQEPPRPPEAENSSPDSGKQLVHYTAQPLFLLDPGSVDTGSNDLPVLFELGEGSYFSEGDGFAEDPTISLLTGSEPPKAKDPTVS
Hypoxia-inducible factor 1-alpha (Homo sapiens), sequence (Q16665 whole entry, looked up): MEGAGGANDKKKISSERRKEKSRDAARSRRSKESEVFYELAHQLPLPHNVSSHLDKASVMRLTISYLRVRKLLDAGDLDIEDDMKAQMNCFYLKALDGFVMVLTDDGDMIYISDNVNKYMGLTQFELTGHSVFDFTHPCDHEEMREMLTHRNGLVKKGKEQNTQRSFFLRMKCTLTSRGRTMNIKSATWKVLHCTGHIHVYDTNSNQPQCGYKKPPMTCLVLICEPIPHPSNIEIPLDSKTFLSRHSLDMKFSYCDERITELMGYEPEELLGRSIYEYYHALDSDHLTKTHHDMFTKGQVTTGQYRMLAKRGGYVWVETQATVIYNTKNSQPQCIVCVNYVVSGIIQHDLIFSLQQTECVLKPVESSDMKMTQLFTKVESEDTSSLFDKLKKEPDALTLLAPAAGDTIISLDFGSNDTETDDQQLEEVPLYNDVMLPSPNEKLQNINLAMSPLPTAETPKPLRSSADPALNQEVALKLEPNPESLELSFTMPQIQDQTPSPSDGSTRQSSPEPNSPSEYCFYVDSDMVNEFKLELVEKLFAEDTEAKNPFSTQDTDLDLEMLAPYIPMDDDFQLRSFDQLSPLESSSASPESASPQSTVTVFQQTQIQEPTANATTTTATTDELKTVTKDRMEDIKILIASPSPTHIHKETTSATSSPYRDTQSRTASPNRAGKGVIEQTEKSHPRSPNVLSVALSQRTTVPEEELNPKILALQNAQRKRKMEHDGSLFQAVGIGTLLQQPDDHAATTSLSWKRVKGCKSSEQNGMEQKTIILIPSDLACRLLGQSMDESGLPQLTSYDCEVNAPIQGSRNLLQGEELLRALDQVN
Bile acid receptor (Homo sapiens), sequence (Q96RI1 whole entry, looked up, the tested form may be a part): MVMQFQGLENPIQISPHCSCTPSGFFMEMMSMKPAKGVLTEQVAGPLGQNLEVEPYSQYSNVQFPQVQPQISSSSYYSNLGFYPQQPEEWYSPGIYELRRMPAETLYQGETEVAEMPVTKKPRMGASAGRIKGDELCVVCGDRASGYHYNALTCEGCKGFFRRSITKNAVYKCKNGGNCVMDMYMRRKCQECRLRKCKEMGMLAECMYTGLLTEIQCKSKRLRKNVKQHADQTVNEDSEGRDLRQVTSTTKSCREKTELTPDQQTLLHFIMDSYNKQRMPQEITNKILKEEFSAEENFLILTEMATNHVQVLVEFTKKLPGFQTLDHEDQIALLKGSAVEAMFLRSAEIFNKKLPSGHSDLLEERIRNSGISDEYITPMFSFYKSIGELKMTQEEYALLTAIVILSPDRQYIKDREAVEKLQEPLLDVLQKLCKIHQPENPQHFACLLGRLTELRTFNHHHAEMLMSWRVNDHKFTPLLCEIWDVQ

O=C(O)C(F)(F)C(F)(F)C(F)(F)C(F)(F)C(F)(F)C(F)(F)C(F)(F)C(F)(F)C(F)(F)C(F)(F)C(F)(F)C(F)(F)F
inactive: all assays above

FC(F)(F)C(F)(F)CNCC(F)(F)C(F)(F)F
inactive: all assays above

CCc1ccc(C(c2ccc(CC)cc2)C(Cl)Cl)cc1
active: [13] 2.28 µM
inactive: all other assays above

CC(CCl)OP(=O)(OC(C)CCl)OC(C)CCl (centres undefined)
active: [13] 3.53 µM
inactive: all other assays above

CC/C=C\CCOC(=O)c1ccccc1
inactive: all assays above

CS(C)(=O)=O
active: [13] 4.43 µM
not listed: [20]
inactive: all other assays above

O=S(=O)(O)C(F)(F)C(F)(F)C(F)(F)C(F)(F)C(F)(F)C(F)(F)C(F)(F)F
inactive: [1] | [2] | [3] | [4] | [5] | [6] | [7] | [8] | [9] | [10] | [11] | [12] | [14] | [15] | [16] | [17] | [18] | [19]
active: [5] 149 µM | [8] 157 µM | [13] 20.3 µM and 19.7 µM | [14] 61.2 µM | [18] 150 µM | [19] 163 µM

CC(C)c1ccccc1N
active: [13] 34.9 µM
not listed: [20]
inactive: all other assays above

O=C(O)C=C(C(F)(F)F)C(F)(F)F
not listed: [20]
inactive: all other assays above

C=C(C)C(=O)OCCC(F)(F)C(F)(F)C(F)(F)C(F)(F)C(F)(C(F)(F)F)C(F)(F)F
not listed: [20]
inactive: all other assays above

C=CC(F)(F)C(F)(F)C(F)(F)C(F)(F)C(F)(F)C(F)(F)C(F)(F)C(F)(F)F
not listed: [20]
inactive: all other assays above

OCC(F)(F)C(F)(F)C(F)(F)F
inactive: all assays above
